The text below walks through data of PubChem BioAssay AID651658 (Broad Institute, 2012).

Among all 340,000 compounds or so, about 5,100 (1.5%) were called active. This excerpt belongs to a sample that is enriched for actives. Values without a mark were called inactive.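 How the source made its calls: active means mean Tm shift, scaled 0 neutral to 100 positive control, at about 1.3% or above, every replicate too (limit read from the data); inconclusive means no clear call, values can overlap the other calls; inactive means the rest.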

The target of the test is Fibroblast growth factor 22 (Homo sapiens) (UniProt Q9HCT0). Briefly: FGF22 ligand-induced thermal stabilization – biophysical, thermal shift, single point, FGF22 synaptogenesis inhibitor project, primary screen (AID 651658). Particulars: recombinant FGF22 thermal shift, SYPRO orange fluorescence; at 9.99 µM; active compounds read high; percent of sucrose octasulfate shift, DMSO zero.
Sequence of Fibroblast growth factor 22 (Homo sapiens) (Q9HCT0 whole entry, looked up): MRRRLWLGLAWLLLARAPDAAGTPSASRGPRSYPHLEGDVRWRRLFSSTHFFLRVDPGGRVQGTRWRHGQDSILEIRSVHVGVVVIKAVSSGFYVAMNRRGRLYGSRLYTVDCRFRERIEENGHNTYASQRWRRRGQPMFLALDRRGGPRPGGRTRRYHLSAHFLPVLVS
In the case of `Cn1c(SCC(=O)Nc2nccs2)nnc1-c1cccnc1`, the activity (Tm shift, normalised) was -0.089%. Turning to `O=C(CSc1nnc(-c2ccncc2)o1)NCc1ccc(Cl)cc1`, the activity (Tm shift, normalised) was 43.9% (active). To `COc1cccc(NC(=O)C/C(C)=N/NC(=O)C2CCCCC2)c1` belongs -0.252%. To `O=C(Cn1cnc2ccccc21)Nc1ccccc1-c1ccccc1` belongs 0.098%; to `COc1ccc2c3c([nH]c2c1)[C@H](CO)N(C(=O)c1ccccc1)CC31CN(C(=O)Nc2cccc(F)c2)C1`, 0.15%. Regarding `O=C(C[C@@H]1C=C[C@H](NC(=O)CN2CCOCC2)[C@@H](CO)O1)NC1CCC1`, the activity (Tm shift, normalised) was 0.045%. On to `COc1ccc2c3c([nH]c2c1)[C@H](CO)N(Cc1ccccc1Cl)CC31CN(C(=O)C2CC2)C1`, for which the activity (Tm shift, normalised) is 0.006%. To `O=C(NN=Cc1ccc([N+](=O)[O-])cc1)C1CC1` belongs -0.001%; to `CCOC(=O)C1=C(CC)OC(N)=C(C#N)C1c1ccc(F)cc1F` (centres undefined), 43.8% (active).

For `CN(CC(=O)Nc1cccc(F)c1)C(=O)CC1CCCC1`, the activity (Tm shift, normalised) is 0.042%. To `Cn1cc(CCC(=O)NC2CC2)c2ccccc21` belongs -0.251%; to `CCCC#Cc1ccc2c(c1)O[C@@H](CN(C)C(=O)c1cccnc1)[C@H](C)CN([C@H](C)CO)S2(=O)=O`, -0.014%.

Take `CCS(=O)(=O)N[C@@H]1CC[C@@H](CC(=O)NCC2CC2)O[C@H]1CO`: the activity (Tm shift, normalised) is 0.034%. To `C/C=C/c1ccc([C@H]2[C@@H](CO)N3CCCCN(C(=O)c4ccc(F)cc4)C[C@@H]23)cc1` belongs -0.174%; to `C[C@@H]1CN([C@@H](C)CO)C(=O)c2cc(NC(=O)Cc3ccccc3)ccc2O[C@H]1CN(C)CC1CC1`, 0.206%; to `C[C@H](CO)N1C[C@H](C)[C@H](CN(C)C(=O)Nc2ccc(F)cc2)OCCCC[C@H](C)Oc2ccc(NC(=O)CCC(F)(F)F)cc2C1=O`, -0.451%. On to `O=C(Cc1ccccc1)N1CC2(C1)[C@H](c1ccccc1)[C@@H](CO)N2C(=O)c1cccnc1`, for which the activity (Tm shift, normalised) is -0.085%. As to `Cc1cccc(OCC(O)CN2CCN(CCN3C(=O)c4cccc5cccc(c45)C3=O)CC2)c1C` (centres undefined), the activity (Tm shift, normalised) was 0.358%. To `CC(C)=C1C2CCC1C1C(=O)N(NC(=O)c3ccco3)C(=O)C21` (centres undefined) belongs -0.011%; to `C[C@@H]1CN([C@H](C)CO)C(=O)c2cc(NS(=O)(=O)c3ccccc3)ccc2O[C@@H](C)CCCCO[C@H]1CN(C)C(=O)C1CCCCC1`, -0.338%; to `C[C@H](O)C#Cc1cnc2c(c1)C(=O)N([C@H](C)CO)C[C@@H](C)[C@H](CN(C)CC1CCCCC1)O2`, -0.028%. To `COc1ccc2c3c(n(C)c2c1)[C@H](CO)N(C(=O)NC(C)C)CC31CN(CC2CCCCC2)C1` belongs -0.103%; to `Cc1ccc(NC(=O)CC(=O)Nc2ccc(C)cc2)cc1`, 43.3% (active). To `C[C@H]1CN([C@@H](C)CO)C(=O)c2cc(-c3cccc(F)c3)cnc2O[C@@H]1CN(C)Cc1cncnc1` belongs 0.062%; to `C[C@@H]1CN([C@H](C)CO)C(=O)c2cccc(NC(=O)c3nc4ccccc4s3)c2O[C@@H]1CN(C)C`, 0.121%.

With `Cc1ccc(C(=O)NNC(=O)CSc2nnc3ccccn23)cc1`, the activity (Tm shift, normalised) is -0.076%.

Regarding `Cc1ccc(S(=O)(=O)N(C)C[C@@H]2OCCCC[C@@H](C)Oc3ccc(NS(=O)(=O)c4ccccc4)cc3C(=O)N([C@H](C)CO)C[C@@H]2C)cc1`, the activity (Tm shift, normalised) was -0.059%. To `N#Cc1c(NC(=O)CCCl)sc2c1CCCCC2` belongs 43% (active). To `COc1ccc2c3c(n(C)c2c1)[C@@H](CO)N(C(=O)Nc1ccc(F)cc1)CC31CCN(C(=O)c2cccnc2)CC1` belongs -0.306%. To `C[C@@H](NC(=O)C[C@H]1CC[C@@H](NC(=O)Cc2ccccn2)[C@@H](CO)O1)c1ccccc1` belongs -0.123%.

On to `COc1ccc(NC(=O)Nc2ccc3c(c2)C(=O)N([C@H](C)CO)C[C@H](C)[C@@H](CN(C)Cc2ccc(C(=O)O)cc2)OCCCC[C@H](C)O3)cc1`, for which the activity (Tm shift, normalised) is -0.009%. To `Cc1cnc(C(=O)OCC(=O)NCCCc2ccccc2)cn1` belongs 0.133%. In the case of `CCC(CC)NC(=O)/C=C/c1cccc([N+](=O)[O-])c1`, the activity (Tm shift, normalised) is -0.166%. To `CCSc1nc2sc3c(c2c(=O)[nH]1)CC(C)(C)OC3` belongs -0.053%.

With `COc1cccc(/C=N/Nc2cc(C)nc(-c3ccccc3O)n2)c1O`, the activity (Tm shift, normalised) is 43% (active). To `Cc1nc2sc3c(c2c(=O)n1NC(=O)CCl)CCCC3` belongs 0.109%; to `COC(=O)c1cc(C(=O)N(Cc2ccccc2)c2ccccn2)cc([N+](=O)[O-])c1`, 0.167%; to `C[C@H](CO)N1C[C@H](C)[C@H](CN(C)C(=O)Nc2ccc(F)cc2)Oc2ncc(-c3cc4ccccc4o3)cc2C1=O`, -0.101%.

Consider `CC1CCN(S(=O)(=O)c2ccc3[nH]c(=O)ccc3c2)CC1`, for which the activity (Tm shift, normalised) is 43.3% (active). As to `CN(C)C(=O)C[C@H]1CC[C@@H](NC(=O)C2CC2)[C@@H](CO)O1`, the activity (Tm shift, normalised) is -0.057%. To `CC[C@@]1(C(=O)OC)N[C@H](CN(C)C(C)=O)[C@@H]2C(=O)N(C)C(=O)[C@@H]21` belongs 43.4% (active). On to `COc1ccc(NC(=O)N(C)C[C@H]2Oc3cc(-c4ccncc4)ccc3S(=O)(=O)N([C@@H](C)CO)C[C@H]2C)cc1`, for which the activity (Tm shift, normalised) was -0.124%.

As for `COc1ccc(NC(=O)Nc2ccc3c(c2)[C@@H]2C[C@H](CC(=O)N4CCCCC4)O[C@H](CO)[C@@H]2O3)cc1`, the activity (Tm shift, normalised) was -0.385%. To `COc1ccc(COCC(O)CN2CCC(C(N)=O)CC2)cc1` (centres undefined) belongs -0.009%.
